Data taken from the supplement of paper PMC11402862.

Target: FXR LBD (GAL4 fusion) (UniProt Q96RI1)
Test: luciferase reporter transactivation, fold of solvent control; higher = stronger receptor activation
Conditions: HEK293T, exposure time: 24 h
Procedure: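 HEK293T cells were transiently transfected with a GAL4-DBD fused to the ligand-binding domain of a human nuclear receptor (PPARα, PPARγ, PPARδ, FXR, LXRα, PXR, RARα or CAR), the GAL4-(UAS)5-TK firefly luciferase reporter and a Renilla luciferase normalisation plasmid. Cells were exposed to compound for 24 h in 0.5% DMSO. Firefly/Renilla luciferase was expressed as fold of the solvent control (=1). Values are the mean of 2-3 biological replicates; receptor agonists were used as positive controls.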

FXR LBD (GAL4 fusion), sequence (Q96RI1 whole entry, looked up, the tested form may be a part): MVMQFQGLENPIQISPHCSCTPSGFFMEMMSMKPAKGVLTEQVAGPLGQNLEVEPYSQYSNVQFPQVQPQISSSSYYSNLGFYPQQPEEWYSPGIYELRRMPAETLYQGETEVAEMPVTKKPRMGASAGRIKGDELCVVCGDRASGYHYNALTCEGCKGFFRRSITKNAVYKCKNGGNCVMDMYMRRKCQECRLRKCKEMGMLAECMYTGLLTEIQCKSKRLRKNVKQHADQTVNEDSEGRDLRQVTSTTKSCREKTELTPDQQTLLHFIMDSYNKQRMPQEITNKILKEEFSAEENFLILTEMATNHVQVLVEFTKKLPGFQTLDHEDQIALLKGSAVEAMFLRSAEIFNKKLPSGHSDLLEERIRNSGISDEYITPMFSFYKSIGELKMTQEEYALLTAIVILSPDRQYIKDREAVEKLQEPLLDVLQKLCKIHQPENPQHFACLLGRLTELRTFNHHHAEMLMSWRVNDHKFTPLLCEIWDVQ

SMILES	luciferase reporter transactivation (concentration: 1 µM)	luciferase reporter transactivation (concentration: 2.5 µM)	luciferase reporter transactivation (concentration: 5 µM)	luciferase reporter transactivation (concentration: 10 µM)	luciferase reporter transactivation (concentration: 100 µM)	luciferase reporter transactivation (concentration: 25 µM)	luciferase reporter transactivation (concentration: 50 µM)	luciferase reporter transactivation (concentration: 250 µM)	luciferase reporter transactivation (concentration: 500 µM)
NS(=O)(=O)C(F)(F)C(F)(F)C(F)(F)C(F)(F)C(F)(F)C(F)(F)C(F)(F)C(F)(F)F [perfluorooctane sulfonamide]	0.705	0.788	1.1	0.752	1.01	–	–	–	–
O=C(O)C(F)(F)C(F)(F)F [perfluoropropanoic acid]	1.54	–	1.63	1.39	1.43	0.693	1.46	1.27	1.62
